# PfHsp90 set2: reduces growth (ATP signal) of yeast expressing P. falciparum Hsp90; S. cerevisiae expressing PfHsp90, BacTiter-Glo ATP, 48 h; yeast lacking PDR1 and PDR3 efflux regulators; hit rate 0.32% among 310,000; inhibition, % at 9.4 µM; AID 504621;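 active = every replicate shows inhibition above about 80%, whatever the replicate mean, limit read from the data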;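 also: 0% = DMSO neutral controls and 100% = 20 µM radicicol positive controls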
# tim10-1 inh: inhibits growth of tim10-1 mutant yeast | hit rate 2.2% among 330,000 | S. cerevisiae tim10-1 ts strain growth, BacTiter-Glo, 24 h | inhibition, % at 20 µM;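 active = inhibition of at least 40%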;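 also: mutant grown at 25 °C; 0% = DMSO wells with yeast and 100% = wells holding no yeast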
# NALP3 yeast inh: inhibitors of NALP3 inflammasome in yeast; Yeast reconstituted NLRP3/ASC/caspase-1, beta-gal luminescence, 24 h; inhibition, % at 10 µM; hit rate 0.39% among 330,000;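 active = inhibition of 50% or more; inactive = inhibition below 50%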;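 also: plate controls were induced DMSO wells for no effect and uninduced yeast grown without galactose for full effect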
# tim23-1 inh: tim23-1 yeast growth inhibition; S. cerevisiae tim23-1 growth, BacTiter-Glo luminescence, 24 h; hit rate 1.3% among 330,000; inhibition, % at 20 µM;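 active = growth inhibition of the mutant yeast at or above 50%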;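 also: temperature-sensitive mutant grown at 25 °C; plate controls were DMSO-treated mutant yeast for no effect and medium wells lacking yeast for full effect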
# TIM10 inh: TIM10 yeast growth inhibition; S. cerevisiae TIM10 strain growth, BacTiter-Glo luminescence, 24 h; inhibition, % at 10 µM; hit rate 1.4% among 330,000; AID 463195;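 active = inhibition of 40% or more at the single tested concentration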;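 also: wild-type TIM10 isogenic control strain grown at permissive 25 °C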
# tim23-1 confirm: tim23-1 yeast growth inhibition, confirmed; shares compounds with tim23-1 inh; inhibition, % at 20 µM; S. cerevisiae tim23-1 growth, BacTiter-Glo luminescence, 24 h; AID 463218; hit rate 83% among 4,400;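 active = inhibition above about 39% in either of two replicate wells at 20 µM, limit read from the data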;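 also: temperature-sensitive tim23-1 mutant grown at 25 °C; 0% = DMSO wells with yeast and 100% = medium wells without yeast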
# * = called active by the depositor; / = no result shown. An excerpt weighted towards active compounds, which were near 3.7% of everything screened.
SMILES,PfHsp90 set2,tim10-1 inh,NALP3 yeast inh,tim23-1 inh,TIM10 inh,tim23-1 confirm
Cc1cc(NC(=O)C(C)SCC(=O)Nc2ccccc2C(C)(C)C)no1 (stereo not drawn),18.0,15.8,9.8,20.7,10.2,/
O=C(c1ccc2nsnc2c1)N1CCN(c2ccc([N+](=O)[O-])cc2)CC1,-2.8,13.7,12.6,10.7,12.4,/
Cc1ccc(-c2n[nH]c(=S)n2/N=C/c2c(C)nn(-c3ccccc3)c2C)cc1,-5.9,38.7,18.3,11.7,24.0,/
O=C(NC(c1ccccc1)c1cc(Cl)c2cccnc2c1O)c1cccnc1 (stereo not drawn),/,36.3,21.1,69.7*,-17.0,79.7*
CN(C)C(CNC(=O)c1cc(S(=O)(=O)N(C)Cc2ccccc2)ccc1Cl)c1ccco1 (stereo not drawn),-19.9,13.9,0.4,12.7,2.8,/
CCOc1ccccc1C(=O)NCC(=O)NCC(c1ccc(OC)cc1)N1CCOCC1 (stereo not drawn),/,-13.8,6.4,3.7,1.9,/
CCOC(=O)Nc1ccc(C(=O)/C=C/c2ccccc2)cc1,6.4,27.4,36.1,58.3*,27.2,39.5
N=c1n(CCO)c2ccccc2n1CCOc1ccccc1,10.9,-2.5,7.2,65.4*,3.3,2.1
O=C(NCC(=O)N(c1cccnc1)C(C(=O)NC1CCCC1)c1ccccc1F)c1ccco1 (stereo not drawn),-54.8,-2.9,3.3,17.1,4.8,/
COc1ccccc1C1CC(=O)Oc2cc(C)c(Br)c(C)c21 (stereo not drawn),-12.0,32.5,/,60.3*,12.9,42.0*
Cc1[nH]n(-c2nc(-c3ccccc3)cc(=O)[nH]2)c(=O)c1CCO,0.0,2.4,20.5,87.4*,6.2,11.6
O=C(NC(=S)NCc1ccco1)c1ccccc1,19.7,18.4,13.5,3.3,9.4,/
O=C(COCc1ccccc1)N[C@@H]1c2ccccc2CC[C@H]1OCc1ccccc1,15.1,25.1,/,52.2*,16.8,38.2
O=C(CN1CCN(C(=O)C2CCCO2)CC1)Nc1ccc(Cl)cc1 (stereo not drawn),-17.7,7.9,11.0,23.1,3.1,/
Fc1ccc(-c2csc(Nc3ccccn3)n2)cc1,3.3,17.8,20.5,53.5*,8.6,40.6*
O=C1C=C(c2ccccc2)C(=O)N1Nc1ccccc1,/,-5.3,41.3,24.1,39.7,/
O=c1cc(-c2ccccc2Cl)oc2c(NS(=O)(=O)c3cc(Cl)cc(Cl)c3O)ccc(O)c12,/,4.3,-9.7,51.9*,27.2,-222.4
COC(=O)[C@H](CC(C)C)N1Cc2cc(OC)cc(OC)c2-c2ccccc2S1(=O)=O,-7.9,25.7,/,50.4*,3.2,26.2
Cc1ccn2cc(-c3ccc(NC(=O)c4ccco4)cc3)nc2c1,16.0,-37.5,48.3,56.0*,31.6,47.5*
Cc1ccc2occ(/C=N/NC(=O)c3ccncc3)c(=O)c2c1,0.8,10.9,20.6,51.1*,3.4,50.5*
O=C(N/N=C/c1cc([N+](=O)[O-])ccc1O)c1cc(-c2ccccc2)nc2ccccc12,-19.7,38.6,13.1,57.5*,35.6,58.3*
O=C(Nc1nc(-c2ccc(Cl)s2)cs1)c1ccco1,16.4,20.8,6.9,62.2*,28.6,67.2*
O=CN(/C=C1\Sc2ccccc2C1=O)Cc1ccccc1,-9.9,30.9,30.2,68.0*,22.6,66.2*
CN(Cc1ccccc1)C(=O)c1cccc(NC(=O)Cc2cccc(NC(=O)C3CCN(C(=O)C4CCC4)CC3)c2)c1,-1.0,/,/,/,/,/
CCN(C(=O)N1CCOCC1)c1ccccc1C,6.8,6.1,11.3,-5.0,6.4,/
SMILES,PfHsp90 set2,tim10-1 inh,NALP3 yeast inh,tim23-1 inh,TIM10 inh,tim23-1 confirm
COc1c(-c2ccc(O)c(O)c2)oc2cc(O)cc(O)c2c1=O,1.7,5.5,14.7,-15.5,-7.2,/
CCOc1ccccc1C(=O)N1c2ccccc2Sc2ccccc21,-3.1,29.2,9.0,50.9*,18.1,42.0*
CC(C)(C)C(=O)Nc1ccc(/C=C/C(=O)c2ccco2)cc1,4.3,37.8,29.2,51.5*,37.0,44.7*
COc1cc(CN2CCN(c3cccc(C)c3C)CC2)cc(Br)c1O,/,25.6,18.3,55.1*,21.3,45.0*
O=C(CCNC(=O)c1ccc(Br)cc1)Nc1nc2ccccc2[nH]1,/,-2.6,9.0,12.1,-6.7,/
CCOC(=O)C1CCCN(S(=O)(=O)CCNC(=O)c2ccccc2)C1 (stereo not drawn),1.0,6.1,5.9,3.7,13.4,/
Nc1cc(=O)[nH]c(SCC(=O)NNC(=O)Cc2ccccc2)n1,-36.2,3.8,-1.9,-0.3,16.3,/
COc1cc(/C=C/c2ccc3cccc(O)c3n2)ccc1O,-16.8,33.3,26.7,52.0*,35.6,66.2*
CCOc1ccc2nc(NC(=O)c3ccco3)sc2c1,35.7,20.6,24.0,55.2*,39.9,57.1*
COc1cc2c3c(c1)C(C)CC(C)(C)N3C(=O)C2=O (stereo not drawn),8.8,32.5,8.4,51.1*,-1.9,62.8*
COc1ccc(N2C(=O)CC(NCc3cccs3)C2=O)cc1 (stereo not drawn),-24.2,-3.8,1.8,54.6*,1.1,12.9
O=C(CC(=O)c1cc(Cl)ccc1O)c1ccccc1,-38.8,34.2,17.4,55.5*,23.1,65.0*
Cc1cc(SCc2ccc(C(F)(F)F)cc2)nc(=O)[nH]1,-17.3,10.6,15.4,8.7,0.5,/
O=C(CC1C(=O)NCCN1C(=O)c1ccccc1)Nc1cc(Cl)ccc1Cl (stereo not drawn),2.2,4.7,16.9,13.3,4.5,/
CC(CN1C(C)CCCC1C)OC(=O)c1ccccc1Br (stereo not drawn),28.1,-12.1,10.6,4.7,8.6,/
N=C1/C(=C\c2coc3ccccc3c2=O)C(=O)N=C2SC(c3ccncc3)=NN12,-62.6,22.0,13.3,53.5*,34.6,5.8
COC(=O)[C@H](C(C)C)N(Cc1ccccc1)S(=O)(=O)CCNC1CCCC1,-15.8,19.4,/,33.4,9.3,/
Cc1ccc(S(=O)(=O)NCCCNS(=O)(=O)c2ccccc2[N+](=O)[O-])cc1,-0.5,-4.5,18.5,-1.9,-1.4,/
COc1ccc(C)cc1N(CC(=O)Nc1ccc(S(=O)(=O)N2CCCC2)cc1)S(C)(=O)=O,4.3,-12.6,7.9,-1.5,-1.3,/
O=C(NCCc1ccc(Cl)cc1)C1CCN(C(=O)c2ccc(F)cc2)CC1,-3.3,-22.2,8.7,7.8,10.2,/
